# Source: article PMC7862700, “An all-to-all approach to the identification of sequence-specific readers for epigenetic DNA modifications on cytosine”
# Assays:
# Assay in all cases: DAPPL (digital affinity profiling via proximity ligation, sequencing); 10 mM Tris-HCl pH 7.5, 50 mM NaCl, 1 mM DTT, 4% glycerol, room temperature, 30 min; GST-TFs on glutathione beads, 16-mer random dsDNA library, 0.1% formaldehyde crosslink after washing; high values mean tight binding
# FEV = target: T1, FEV (Homo sapiens, UniProt Q99581 1-238); conditions: protein: recombinant; tags: N-terminal GST; dsDNA, one strand shown
# T1 sequence: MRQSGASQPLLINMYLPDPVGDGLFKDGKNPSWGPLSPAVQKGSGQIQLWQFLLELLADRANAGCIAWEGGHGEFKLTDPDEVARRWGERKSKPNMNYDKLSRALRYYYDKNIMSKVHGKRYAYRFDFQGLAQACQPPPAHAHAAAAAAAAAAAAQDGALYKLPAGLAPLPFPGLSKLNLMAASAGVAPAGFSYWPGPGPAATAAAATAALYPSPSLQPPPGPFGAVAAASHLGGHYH
# Procedure, shortened: (§1)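 Human transcription factors carrying a GST fusion were produced in yeast, bound to glutathione beads, tagged with DNA barcodes and pooled together with a tag-only sample. Each pool was held with 200 nmole of a random double-stranded 16-mer DNA library in Tris/NaCl/DTT/glycerol buffer for 30 min at room temperature, then washed, crosslinked in 0.1% formaldehyde, proximity-ligated with BsaI/T4 ligase (1 h, 37 °C), PCR-amplified and sequenced on an Illumina NextSeq500. Binding signal is the read frequency of each hexamer for a given factor divided by its frequency in the tag-only sample.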
# ETV5 = ETV5 (Homo sapiens, UniProt P41161 1-510); conditions: protein: recombinant; tags: N-terminal GST; dsDNA, one strand shown
# Sequence of ETV5 (P41161 whole entry): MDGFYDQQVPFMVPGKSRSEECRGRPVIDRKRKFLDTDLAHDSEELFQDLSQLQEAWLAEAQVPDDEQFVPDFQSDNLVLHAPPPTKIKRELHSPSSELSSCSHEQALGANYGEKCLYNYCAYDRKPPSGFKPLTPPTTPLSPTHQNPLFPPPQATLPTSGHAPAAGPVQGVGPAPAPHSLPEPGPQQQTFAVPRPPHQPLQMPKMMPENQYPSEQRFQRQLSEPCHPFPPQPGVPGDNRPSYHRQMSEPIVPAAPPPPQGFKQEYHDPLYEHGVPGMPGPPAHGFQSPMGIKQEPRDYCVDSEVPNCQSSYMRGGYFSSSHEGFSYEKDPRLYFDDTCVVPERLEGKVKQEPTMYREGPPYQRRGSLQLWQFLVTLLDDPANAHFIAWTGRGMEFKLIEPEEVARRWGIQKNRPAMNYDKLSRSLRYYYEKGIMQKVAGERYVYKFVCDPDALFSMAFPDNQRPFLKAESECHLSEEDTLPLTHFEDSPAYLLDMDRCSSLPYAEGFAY
# Procedure, shortened: as §1
# HSF1 = HSF1 (Homo sapiens, UniProt Q00613 1-529); conditions: protein: recombinant; tags: N-terminal GST; chain copies: 3; dsDNA, one strand shown
# Sequence of HSF1 (Q00613 whole entry): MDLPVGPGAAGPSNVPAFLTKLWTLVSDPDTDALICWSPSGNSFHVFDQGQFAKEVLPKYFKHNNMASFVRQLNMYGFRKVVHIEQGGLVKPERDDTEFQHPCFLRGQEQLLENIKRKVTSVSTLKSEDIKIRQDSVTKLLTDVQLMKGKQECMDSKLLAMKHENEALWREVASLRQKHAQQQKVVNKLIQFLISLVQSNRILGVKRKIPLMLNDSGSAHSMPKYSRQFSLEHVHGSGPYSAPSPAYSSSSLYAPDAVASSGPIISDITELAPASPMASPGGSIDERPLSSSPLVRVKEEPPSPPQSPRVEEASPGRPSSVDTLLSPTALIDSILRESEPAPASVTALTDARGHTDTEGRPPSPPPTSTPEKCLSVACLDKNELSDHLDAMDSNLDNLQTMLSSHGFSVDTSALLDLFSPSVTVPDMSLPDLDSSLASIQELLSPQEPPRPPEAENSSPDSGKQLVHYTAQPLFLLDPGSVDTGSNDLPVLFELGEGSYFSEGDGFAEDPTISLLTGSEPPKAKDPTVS
# Procedure, shortened: as §1
# SPIC = target: T2, SPIC (Homo sapiens, UniProt Q8N5J4 1-248); conditions: protein: recombinant; tags: N-terminal GST; dsDNA, one strand shown
# T2 sequence: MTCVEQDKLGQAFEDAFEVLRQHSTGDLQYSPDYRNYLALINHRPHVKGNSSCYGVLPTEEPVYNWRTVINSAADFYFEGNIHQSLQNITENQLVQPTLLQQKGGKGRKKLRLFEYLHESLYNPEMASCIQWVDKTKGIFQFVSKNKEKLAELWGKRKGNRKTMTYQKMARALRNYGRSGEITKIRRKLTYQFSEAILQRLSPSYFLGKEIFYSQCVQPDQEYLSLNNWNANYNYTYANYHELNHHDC
# Procedure, shortened: as §1
# ELF4 = ELF4 (Homo sapiens, UniProt Q99607 1-663); conditions: protein: recombinant; tags: N-terminal GST; dsDNA, one strand shown
# Sequence of ELF4 (Q99607 whole entry): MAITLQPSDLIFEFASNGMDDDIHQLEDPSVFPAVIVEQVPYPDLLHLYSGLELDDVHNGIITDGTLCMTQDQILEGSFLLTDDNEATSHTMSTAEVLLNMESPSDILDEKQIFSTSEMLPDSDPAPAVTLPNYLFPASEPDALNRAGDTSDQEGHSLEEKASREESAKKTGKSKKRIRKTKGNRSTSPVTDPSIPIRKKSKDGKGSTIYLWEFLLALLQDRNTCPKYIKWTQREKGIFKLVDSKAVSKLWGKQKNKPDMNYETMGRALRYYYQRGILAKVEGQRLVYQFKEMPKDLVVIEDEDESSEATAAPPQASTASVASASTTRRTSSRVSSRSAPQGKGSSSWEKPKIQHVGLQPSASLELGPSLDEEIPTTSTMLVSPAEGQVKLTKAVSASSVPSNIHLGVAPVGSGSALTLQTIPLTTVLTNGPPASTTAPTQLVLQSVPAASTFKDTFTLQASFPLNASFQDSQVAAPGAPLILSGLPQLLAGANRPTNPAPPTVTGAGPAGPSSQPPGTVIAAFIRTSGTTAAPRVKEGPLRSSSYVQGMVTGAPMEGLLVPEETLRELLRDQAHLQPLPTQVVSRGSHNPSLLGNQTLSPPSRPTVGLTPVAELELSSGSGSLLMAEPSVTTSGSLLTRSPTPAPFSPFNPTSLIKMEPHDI
# Procedure, shortened: as §1
# ELK4 = target: T3, ELK4 (Homo sapiens, UniProt P28324-2 1-405); conditions: protein: recombinant; tags: N-terminal GST; dsDNA, one strand shown
# T3 sequence: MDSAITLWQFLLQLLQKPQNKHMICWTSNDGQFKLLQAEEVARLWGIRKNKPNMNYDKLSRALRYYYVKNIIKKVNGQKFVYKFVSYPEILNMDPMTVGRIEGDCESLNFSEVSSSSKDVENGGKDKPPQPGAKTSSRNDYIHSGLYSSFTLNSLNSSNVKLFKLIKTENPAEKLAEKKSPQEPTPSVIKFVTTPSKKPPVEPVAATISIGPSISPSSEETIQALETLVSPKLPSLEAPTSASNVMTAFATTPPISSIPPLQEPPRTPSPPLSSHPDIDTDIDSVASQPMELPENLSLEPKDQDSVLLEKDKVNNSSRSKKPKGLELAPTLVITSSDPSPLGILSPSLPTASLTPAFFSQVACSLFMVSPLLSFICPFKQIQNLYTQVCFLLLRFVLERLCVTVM
# Procedure, shortened: as §1
# ETV2 = target: T4, ETV2 (Homo sapiens, UniProt O00321 1-342); conditions: protein: recombinant; tags: N-terminal GST; dsDNA, one strand shown
# T4 sequence: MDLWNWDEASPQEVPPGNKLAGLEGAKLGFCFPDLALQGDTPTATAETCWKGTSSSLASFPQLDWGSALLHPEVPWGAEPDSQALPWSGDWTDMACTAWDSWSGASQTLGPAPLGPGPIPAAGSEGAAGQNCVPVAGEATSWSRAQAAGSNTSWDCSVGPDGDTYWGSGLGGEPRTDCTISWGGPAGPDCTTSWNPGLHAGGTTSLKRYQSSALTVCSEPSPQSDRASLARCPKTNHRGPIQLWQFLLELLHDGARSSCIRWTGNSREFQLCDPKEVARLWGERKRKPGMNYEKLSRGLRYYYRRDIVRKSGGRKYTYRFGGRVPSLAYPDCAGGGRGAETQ
# Procedure, shortened: as §1
# ELF3 = target: T5, ELF3 (Homo sapiens, UniProt P78545 1-371); conditions: protein: recombinant; tags: N-terminal GST; dsDNA, one strand shown
# T5 sequence: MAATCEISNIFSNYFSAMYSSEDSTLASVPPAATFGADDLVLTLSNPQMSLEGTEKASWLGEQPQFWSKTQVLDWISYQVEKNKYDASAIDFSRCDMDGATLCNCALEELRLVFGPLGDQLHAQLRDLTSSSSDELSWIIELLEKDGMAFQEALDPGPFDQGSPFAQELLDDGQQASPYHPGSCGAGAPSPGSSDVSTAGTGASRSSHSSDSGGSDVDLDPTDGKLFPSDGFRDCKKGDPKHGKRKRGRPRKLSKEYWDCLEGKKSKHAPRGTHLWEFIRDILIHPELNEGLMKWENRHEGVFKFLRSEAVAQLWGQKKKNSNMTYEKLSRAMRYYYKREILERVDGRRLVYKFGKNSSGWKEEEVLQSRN
# Procedure, shortened: as §1
# CRX = CRX (Homo sapiens, UniProt O43186 1-299); conditions: protein: recombinant; tags: N-terminal GST; dsDNA, one strand shown
# Sequence of CRX (O43186 whole entry): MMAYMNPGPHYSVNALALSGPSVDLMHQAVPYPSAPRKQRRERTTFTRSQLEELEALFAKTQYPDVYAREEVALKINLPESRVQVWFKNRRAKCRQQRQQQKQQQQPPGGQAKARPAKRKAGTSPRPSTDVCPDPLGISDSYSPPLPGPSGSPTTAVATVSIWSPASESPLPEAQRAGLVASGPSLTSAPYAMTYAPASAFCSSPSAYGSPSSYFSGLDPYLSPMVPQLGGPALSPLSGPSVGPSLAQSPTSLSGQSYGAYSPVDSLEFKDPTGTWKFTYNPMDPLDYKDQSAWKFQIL
# Procedure, shortened: as §1
# ETV1 = ETV1 (Homo sapiens, UniProt P50549 1-477); conditions: protein: recombinant; tags: N-terminal GST; dsDNA, one strand shown
# Sequence of ETV1 (P50549 whole entry): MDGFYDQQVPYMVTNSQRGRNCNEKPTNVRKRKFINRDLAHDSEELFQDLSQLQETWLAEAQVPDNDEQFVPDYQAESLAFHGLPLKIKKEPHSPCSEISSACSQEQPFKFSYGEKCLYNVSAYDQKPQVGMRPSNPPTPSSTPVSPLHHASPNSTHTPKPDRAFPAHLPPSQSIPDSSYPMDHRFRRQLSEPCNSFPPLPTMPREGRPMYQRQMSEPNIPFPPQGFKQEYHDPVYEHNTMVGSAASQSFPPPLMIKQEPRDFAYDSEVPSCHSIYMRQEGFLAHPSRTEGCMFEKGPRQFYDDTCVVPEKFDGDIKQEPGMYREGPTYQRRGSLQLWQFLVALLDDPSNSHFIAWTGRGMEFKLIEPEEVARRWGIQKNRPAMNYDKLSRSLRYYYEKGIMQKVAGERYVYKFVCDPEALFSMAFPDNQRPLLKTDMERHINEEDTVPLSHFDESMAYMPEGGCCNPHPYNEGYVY
# Procedure, shortened: as §1
# ERF = target: T6, ERF (Homo sapiens, UniProt P50548 1-548); conditions: protein: recombinant; tags: N-terminal GST; dsDNA, one strand shown
# T6 sequence: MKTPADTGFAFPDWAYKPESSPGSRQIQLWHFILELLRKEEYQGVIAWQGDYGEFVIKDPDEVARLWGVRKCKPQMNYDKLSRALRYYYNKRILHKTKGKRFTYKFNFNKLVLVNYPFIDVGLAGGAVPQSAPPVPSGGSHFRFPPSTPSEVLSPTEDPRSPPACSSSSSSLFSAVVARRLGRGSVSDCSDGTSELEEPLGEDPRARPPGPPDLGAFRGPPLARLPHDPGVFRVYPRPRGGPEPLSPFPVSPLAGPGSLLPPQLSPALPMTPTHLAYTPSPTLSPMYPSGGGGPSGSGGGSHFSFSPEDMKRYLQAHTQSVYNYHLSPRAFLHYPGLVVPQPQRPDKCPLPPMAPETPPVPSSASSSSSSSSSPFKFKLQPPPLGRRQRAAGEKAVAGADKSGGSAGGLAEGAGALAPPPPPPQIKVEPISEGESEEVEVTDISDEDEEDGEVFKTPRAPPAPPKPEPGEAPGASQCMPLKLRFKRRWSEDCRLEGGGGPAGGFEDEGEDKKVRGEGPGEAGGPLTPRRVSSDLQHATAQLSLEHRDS
# Procedure, shortened: as §1
# ETV3L = target: T7, ETV3L (Homo sapiens, UniProt Q6ZN32 1-361); conditions: protein: recombinant; tags: N-terminal GST; dsDNA, one strand shown
# T7 sequence: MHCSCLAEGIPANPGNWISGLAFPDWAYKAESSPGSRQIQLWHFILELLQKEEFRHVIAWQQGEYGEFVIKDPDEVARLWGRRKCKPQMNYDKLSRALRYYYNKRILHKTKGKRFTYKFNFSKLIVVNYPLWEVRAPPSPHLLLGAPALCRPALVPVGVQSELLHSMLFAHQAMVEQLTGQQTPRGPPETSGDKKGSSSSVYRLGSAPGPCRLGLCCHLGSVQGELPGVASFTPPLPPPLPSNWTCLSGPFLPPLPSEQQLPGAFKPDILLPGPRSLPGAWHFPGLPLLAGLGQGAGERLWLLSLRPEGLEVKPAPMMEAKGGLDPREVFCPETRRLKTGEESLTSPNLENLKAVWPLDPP
# Procedure, shortened: as §1
# ETS2 = target: T8, ETS2 (Homo sapiens, UniProt P15036 1-469); conditions: protein: recombinant; tags: N-terminal GST; dsDNA, one strand shown
# T8 sequence: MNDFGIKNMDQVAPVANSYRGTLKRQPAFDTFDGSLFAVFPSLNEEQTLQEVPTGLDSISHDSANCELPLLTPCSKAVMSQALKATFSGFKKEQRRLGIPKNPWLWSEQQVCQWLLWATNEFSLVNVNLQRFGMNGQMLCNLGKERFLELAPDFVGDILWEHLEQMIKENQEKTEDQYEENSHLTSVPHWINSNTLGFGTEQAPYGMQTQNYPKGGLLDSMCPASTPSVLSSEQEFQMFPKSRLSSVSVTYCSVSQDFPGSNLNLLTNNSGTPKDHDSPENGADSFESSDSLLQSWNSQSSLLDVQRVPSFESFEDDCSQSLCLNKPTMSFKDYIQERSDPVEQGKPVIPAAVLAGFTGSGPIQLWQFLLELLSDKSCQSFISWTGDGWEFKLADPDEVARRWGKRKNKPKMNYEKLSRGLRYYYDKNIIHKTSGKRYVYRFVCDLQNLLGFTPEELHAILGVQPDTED
# Procedure, shortened: as §1
# SPDEF = target: T9, SPDEF (Homo sapiens, UniProt O95238 1-335); conditions: protein: recombinant; tags: N-terminal GST; dsDNA, one strand shown
# T9 sequence: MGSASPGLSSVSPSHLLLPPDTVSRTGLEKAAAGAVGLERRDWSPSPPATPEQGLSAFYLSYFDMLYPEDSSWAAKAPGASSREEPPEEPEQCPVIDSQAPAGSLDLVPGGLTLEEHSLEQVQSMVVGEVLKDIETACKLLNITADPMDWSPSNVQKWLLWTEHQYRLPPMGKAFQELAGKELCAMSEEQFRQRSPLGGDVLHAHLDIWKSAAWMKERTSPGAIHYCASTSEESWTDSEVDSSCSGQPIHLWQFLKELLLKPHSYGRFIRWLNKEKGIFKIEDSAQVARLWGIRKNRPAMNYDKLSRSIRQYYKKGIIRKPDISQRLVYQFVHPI
# Procedure, shortened: as §1
# ETV7 = target: T10, ETV7 (Homo sapiens, UniProt Q9Y603 1-341); conditions: protein: recombinant; tags: N-terminal GST; dsDNA, one strand shown
# T10 sequence: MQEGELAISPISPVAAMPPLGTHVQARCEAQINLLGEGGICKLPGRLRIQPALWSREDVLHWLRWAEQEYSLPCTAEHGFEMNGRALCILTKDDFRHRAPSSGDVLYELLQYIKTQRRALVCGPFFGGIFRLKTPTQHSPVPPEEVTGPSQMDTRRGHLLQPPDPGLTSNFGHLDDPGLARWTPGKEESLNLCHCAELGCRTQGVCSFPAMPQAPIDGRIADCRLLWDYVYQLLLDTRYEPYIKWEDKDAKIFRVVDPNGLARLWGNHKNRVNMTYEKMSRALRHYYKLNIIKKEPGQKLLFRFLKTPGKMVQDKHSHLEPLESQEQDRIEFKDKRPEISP
# Procedure, shortened: as §1
# ELF5 = target: T11, ELF5 (Homo sapiens, UniProt Q9UKW6-2 1-255); conditions: protein: recombinant; tags: N-terminal GST; dsDNA, one strand shown
# T11 sequence: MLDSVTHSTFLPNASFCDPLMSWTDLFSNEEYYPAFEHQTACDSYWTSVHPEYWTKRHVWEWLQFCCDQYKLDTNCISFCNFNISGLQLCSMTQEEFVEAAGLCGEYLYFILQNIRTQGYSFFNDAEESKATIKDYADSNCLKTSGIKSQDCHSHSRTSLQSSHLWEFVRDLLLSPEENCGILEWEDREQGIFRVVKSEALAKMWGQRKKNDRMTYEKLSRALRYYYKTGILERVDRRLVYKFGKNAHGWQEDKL
# Procedure, shortened: as §1
# ETV3 = target: T12, ETV3 (Homo sapiens, UniProt P41162-2 1-143); conditions: protein: recombinant; tags: N-terminal GST; dsDNA, one strand shown
# T12 sequence: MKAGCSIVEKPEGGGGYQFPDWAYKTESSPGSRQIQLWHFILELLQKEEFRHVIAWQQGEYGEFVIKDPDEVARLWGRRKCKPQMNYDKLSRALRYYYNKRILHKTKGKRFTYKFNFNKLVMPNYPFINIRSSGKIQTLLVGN
# Procedure, shortened: as §1
# ETV6 = ETV6 (Homo sapiens, UniProt P41212 1-452); conditions: protein: recombinant; tags: N-terminal GST; dsDNA, one strand shown
# Sequence of ETV6 (P41212 whole entry): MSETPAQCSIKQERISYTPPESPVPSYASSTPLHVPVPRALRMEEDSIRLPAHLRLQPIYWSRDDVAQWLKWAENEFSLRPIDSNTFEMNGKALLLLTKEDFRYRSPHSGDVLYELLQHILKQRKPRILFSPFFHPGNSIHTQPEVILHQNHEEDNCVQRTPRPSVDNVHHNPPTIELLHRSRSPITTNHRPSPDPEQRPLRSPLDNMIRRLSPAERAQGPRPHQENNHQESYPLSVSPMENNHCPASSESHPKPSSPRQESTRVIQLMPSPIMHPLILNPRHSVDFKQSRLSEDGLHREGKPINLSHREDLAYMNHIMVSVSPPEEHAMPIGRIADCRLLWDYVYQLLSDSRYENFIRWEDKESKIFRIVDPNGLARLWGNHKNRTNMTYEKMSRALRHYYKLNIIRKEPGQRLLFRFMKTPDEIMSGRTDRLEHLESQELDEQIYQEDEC
# Procedure, shortened: as §1
sequence,measurement,setting,value
CTTATC,binding signal,FEV,"1.2 fold enrichment (6-mer frequency, TF over GST control)"
same,binding signal,ETV5,"1.13 fold enrichment (6-mer frequency, TF over GST control)"
same,binding signal,HSF1,"1.6 fold enrichment (6-mer frequency, TF over GST control)"
same,binding signal,SPIC,"1.34 fold enrichment (6-mer frequency, TF over GST control)"
same,binding signal,ELF4,"1.12 fold enrichment (6-mer frequency, TF over GST control)"
same,binding signal,ELK4,"1.18 fold enrichment (6-mer frequency, TF over GST control)"
same,binding signal,ETV2,"1.03 fold enrichment (6-mer frequency, TF over GST control)"
same,binding signal,ELF3,"1.14 fold enrichment (6-mer frequency, TF over GST control)"
same,binding signal,CRX,"2.44 fold enrichment (6-mer frequency, TF over GST control)"
same,binding signal,ETV1,"1.18 fold enrichment (6-mer frequency, TF over GST control)"
same,binding signal,ERF,"1.12 fold enrichment (6-mer frequency, TF over GST control)"
same,binding signal,ETV3L,"1.22 fold enrichment (6-mer frequency, TF over GST control)"
same,binding signal,ETS2,"1.12 fold enrichment (6-mer frequency, TF over GST control)"
same,binding signal,SPDEF,"1.23 fold enrichment (6-mer frequency, TF over GST control)"
same,binding signal,ETV7,"1.1 fold enrichment (6-mer frequency, TF over GST control)"
same,binding signal,ELF5,"1.17 fold enrichment (6-mer frequency, TF over GST control)"
same,binding signal,ETV3,"1.15 fold enrichment (6-mer frequency, TF over GST control)"
same,binding signal,ETV6,"1.1 fold enrichment (6-mer frequency, TF over GST control)"
